Results: PubChem BioAssay AID1159580 (chemical genetic matrix, 2015)
About 2,000 (36%) of roughly 5,500 compounds were called active. Not shown: some 18% with an inconclusive outcome. Rule as the data show it: active = normalized growth mostly below about 0.91 (no sharp cut-off); inconclusive = no clear call, values can overlap the other calls; inactive = mostly above about 0.92. Some of the results follow.

Assay: chemical genetic growth profiling, strain panel (AID 1159580);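 also: tested at 20 µM; growth read once vehicle control cultures reached saturation at 30 °C; 1 = growth at the plate median or of vehicle wells; lower values mean less growth of the strain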
Details: growth OD

Measured: normalized growth

Cn1nnnc1SCC1=C(C(=O)O)N2C(=O)C(NC(=O)C(O)c3ccccc3)C2SC1 (configuration not stated)
inactive: S. cerevisiae deletion strains, locus YJR075W, strain HOC1, active compounds read low 1.01 | S. cerevisiae deletion strains, locus YKL009W, strain mrt4, active compounds read low 1.01 | S. cerevisiae deletion strains, locus YKL068W, active compounds read low 1.01 | S. cerevisiae deletion strains, locus YKL085W, strain MDH1 (second series), active compounds read low 1.01 | S. cerevisiae deletion strains, locus YKL085W, strain MDH1, active compounds read low 1.01 | S. cerevisiae deletion strains, locus YKL160W, strain elf1, active compounds read low 0.95 | S. cerevisiae deletion strains, locus YKL190W, strain CNB1, active compounds read low 1.02 | S. cerevisiae deletion strains, locus YKR001C, strain vps1, active compounds read low 1 | S. cerevisiae deletion strains, locus YKR026C, strain gcn3, active compounds read low 0.974 | S. cerevisiae deletion strains, locus YKR091W, strain srl3, active compounds read low 0.981 | S. cerevisiae deletion strains, locus YLL001W, strain dnm1, active compounds read low 0.955 | S. cerevisiae deletion strains, locus YLL026W, active compounds read low 0.989 | S. cerevisiae deletion strains, locus YLL041C, strain sdh2, active compounds read low 0.968 | S. cerevisiae deletion strains, locus YLR027C, strain aat2, active compounds read low 0.982 | S. cerevisiae deletion strains, locus YLR039C, strain RIC1, active compounds read low 0.991 | S. cerevisiae deletion strains, locus YLR058C, strain SHM2, active compounds read low 1.02 | S. cerevisiae deletion strains, locus YLR102C, strain apc9, active compounds read low 1 | S. cerevisiae deletion strains, locus YLR113W, strain HOG1, active compounds read low 0.938 | S. cerevisiae deletion strains, locus YLR221C, strain rsa3, active compounds read low 0.98 | S. cerevisiae deletion strains, locus YLR258W, strain gsy2, active compounds read low 0.981 | S. cerevisiae deletion strains, locus YLR262C, strain YPT6 (second series), active compounds read low 0.973 | S. cerevisiae deletion strains, locus YLR262C, strain YPT6, active compounds read low 1.1 | S. cerevisiae deletion strains, locus YLR268W, strain sec22, active compounds read low 0.988 | S. cerevisiae deletion strains, locus YLR320W, strain mms22, active compounds read low 0.952 | S. cerevisiae deletion strains, locus YLR330W, strain CHS5, active compounds read low 1.01 | S. cerevisiae deletion strains, locus YLR342W, strain FKS1 (second series), active compounds read low 1.02 | S. cerevisiae deletion strains, locus YLR342W, strain FKS1, active compounds read low 0.972 | S. cerevisiae deletion strains, locus YLR357W, strain rsc2, active compounds read low 0.952 | S. cerevisiae deletion strains, locus YLR370C, strain arc18, active compounds read low 0.967 | S. cerevisiae deletion strains, locus YLR371W, strain rom2, active compounds read low 0.999 | S. cerevisiae deletion strains, locus YLR384C, strain iki3, active compounds read low 0.962 | S. cerevisiae deletion strains, locus YLR418C, strain cdc73, active compounds read low 1 | S. cerevisiae deletion strains, locus YML016C, strain PPZ1, active compounds read low 1.01 | S. cerevisiae deletion strains, locus YML032C, strain rad52, active compounds read low 1 | S. cerevisiae deletion strains, locus YML120C, strain ndi1, active compounds read low 0.964 | S. cerevisiae deletion strains, locus YML124C, strain tub3, active compounds read low 1.01 | S. cerevisiae deletion strains, locus YMR058W, strain fet3, active compounds read low 0.966 | S. cerevisiae deletion strains, locus YMR078C, strain ctf18, active compounds read low 1 | S. cerevisiae deletion strains, locus YMR125W, strain sto1, active compounds read low 0.973 | S. cerevisiae deletion strains, locus YMR129W, active compounds read low 0.981 | S. cerevisiae deletion strains, locus YMR205C, strain PFK2, active compounds read low 0.959 | S. cerevisiae deletion strains, locus YMR223W, strain ubp8, active compounds read low 1.01 | S. cerevisiae deletion strains, locus YMR231W, strain pep5, active compounds read low 0.971 | S. cerevisiae deletion strains, locus YMR263W, strain SAP30, active compounds read low 1.03 | S. cerevisiae deletion strains, locus YMR307W, strain GAS1, active compounds read low 0.993 | S. cerevisiae deletion strains, locus YNL067W, strain RPL9B, active compounds read low 1.03 | S. cerevisiae deletion strains, locus YNL071W, strain lat1, active compounds read low 0.978 | S. cerevisiae deletion strains, locus YNL128W, strain TEP1, active compounds read low 1.03 | S. cerevisiae deletion strains, locus YNL153C, strain GIM3, active compounds read low 1.03 | S. cerevisiae deletion strains, locus YNL183C, strain NPR1, active compounds read low 0.926 | S. cerevisiae deletion strains, locus YNL209W, strain ssb2, active compounds read low 0.982 | S. cerevisiae deletion strains, locus YNL233W, strain BNI4, active compounds read low 1.02 | S. cerevisiae deletion strains, locus YNL248C, strain rpa49, active compounds read low 0.968 | S. cerevisiae deletion strains, locus YNL250W, strain rad50, active compounds read low 1.01 | S. cerevisiae deletion strains, locus YNL271C, strain bni1, active compounds read low 1.01 | S. cerevisiae deletion strains, locus YNL298W, strain CLA4, active compounds read low 1.01 | S. cerevisiae deletion strains, locus YNL307C, strain MCK1, active compounds read low 1 | S. cerevisiae deletion strains, locus YNL322C, strain KRE1 (second series), active compounds read low 0.97 | S. cerevisiae deletion strains, locus YNL322C, strain KRE1, active compounds read low 1.02 | S. cerevisiae deletion strains, locus YNR049C, strain mso1, active compounds read low 0.972 | S. cerevisiae deletion strains, locus YNR052C, strain pop2, active compounds read low 0.997 | S. cerevisiae deletion strains, locus YOL006C, strain TOP1, active compounds read low 1.05 | S. cerevisiae deletion strains, locus YOL012C, strain htz1 0.993 | S. cerevisiae deletion strains, locus YOL147C, strain pex11, active compounds read low 0.999 | S. cerevisiae deletion strains, locus YOR001W, strain rrp6, active compounds read low 0.967 | S. cerevisiae deletion strains, locus YOR061W, strain CKA2, active compounds read low 1.02 | S. cerevisiae deletion strains, locus YOR069W, strain VPS5, active compounds read low 1.01 | S. cerevisiae deletion strains, locus YOR070C, strain gyp1, active compounds read low 0.979 | S. cerevisiae deletion strains, locus YOR080W, strain dia2, active compounds read low 0.97 | S. cerevisiae deletion strains, locus YOR083W, strain WHI5, active compounds read low 0.958 | S. cerevisiae deletion strains, locus YOR106W, strain vam3, active compounds read low 0.945 | S. cerevisiae deletion strains, locus YOR136W, strain idh2, active compounds read low 0.995 | S. cerevisiae deletion strains, locus YOR144C, strain elg1, active compounds read low 1 | S. cerevisiae deletion strains, locus YOR184W, strain ser1, active compounds read low 0.99 | S. cerevisiae deletion strains, locus YOR231W, strain MKK1, active compounds read low 0.996 | S. cerevisiae deletion strains, locus YOR265W, strain rbl2, active compounds read low 0.975 | S. cerevisiae deletion strains, locus YOR270C, strain vph1, active compounds read low 0.974 | S. cerevisiae deletion strains, locus YOR290C, strain snf2, active compounds read low 0.924 | S. cerevisiae deletion strains, locus YOR316C, strain cot1, active compounds read low 0.996 | S. cerevisiae deletion strains, locus YPL051W, strain arl3, active compounds read low 0.964 | S. cerevisiae deletion strains, locus YPL055C, strain LGE1, active compounds read low 1.07 | S. cerevisiae deletion strains, locus YPL078C, strain atp4, active compounds read low 0.968 | S. cerevisiae deletion strains, locus YPL106C, strain sse1, active compounds read low 0.958 | S. cerevisiae deletion strains, locus YPL240C, strain hsp82, active compounds read low 0.991 | S. cerevisiae deletion strains, locus YPL241C, strain CIN2, active compounds read low 1.01 | S. cerevisiae deletion strains, locus YPL256C, strain CLN2, active compounds read low 0.987 | S. cerevisiae deletion strains, locus YPR119W, strain clb2, active compounds read low 0.991 | S. cerevisiae deletion strains, locus YPR141C, strain kar3, active compounds read low 1 | S. cerevisiae deletion strains, locus YPR163C, strain tif3, active compounds read low 0.994 | S. cerevisiae deletion strains, locus YPR167C, strain met16, active compounds read low 1.01 | S. cerevisiae deletion strains, strain wtn01, active compounds read low 1 | S. cerevisiae strains, strain wild type, active compounds read low 1.02
